About 64,000 (15%) of roughly 420,000 compounds were called active. Another 27% or so got no clear call; they are omitted. Calls follow the shape of the dose curve; as a rule, active = well fitted inhibition curve with a large enough effect; inconclusive = small, poorly fitted or top-dose-only effect; inactive = flat fitted curve, though single readings scatter. A selection follows.
assay: qHTS for Inhibitors of human tyrosyl-DNA phosphodiesterase 1 (TDP1): qHTS in cells in absence of CPT; conditions: DT40 Tdp1-/- hTDP1 cells, no CPT, ATP luminescence, 48 h; activity change, negative = growth inhibition: at 46.2 µM (top of the series); also: nearly all actives have a fitted effect of over 55% in size
Method in brief: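 Camptothecin absent (DMSO only). Human TDP1-complemented DT40 knockout cells, 400 cells/well, 37 °C for minimum 48 hr; ATP measured via CellTiter-Glo, 30 min dark incubation, luminescence.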
% is scaled to controls: 0 for no effect and ±100 for the full control effect; potency is read from the fitted curve at half-maximal effect.

SMILES | activity change, negative = growth inhibition | Potency
O=C1CCCCC1C(=O)c1ccccc1 (configuration not stated) | 0.152% (inactive) | –
CCOc1ccc(NC(=O)c2cccc3c2C(=O)N(CC2CCCO2)C3)cc1 (configuration not stated) | -27.1% (inactive) | –
c1ccc(CC2CCN(c3nc4ccccc4n4cnnc34)CC2)cc1 | -8.6% (inactive) | –
Cc1nn2cc(-c3ccc(Cl)cc3)cnc2c1Br | -22.4% (inactive) | –
Cc1cc(OCCCCOc2ccc(C#N)cc2)ccc1[N+](=O)[O-] | – | 8.2 µM (active)
CCC(=O)N1c2ccccc2CC1C(=O)N1CCN(c2ccccc2)CC1 (configuration not stated) | – | inactive
COc1ccc(OCC(=O)NNC(=O)c2cccc(C)c2)cc1 | -3.54% (inactive) | –
CCCCOc1ccc(N(CC(=O)NC(C)C)C(=O)CCC(=O)Nc2ccccn2)cc1 | -34.6% (inactive) | –
O=C(CNC(=O)[C@@H]1Cc2ccccc2CN1)NC1CCCCC1 | -17.6% (inactive) | –
COc1ccc(CN2CC(C(=O)NCCc3ccc(Cl)cc3)CC2=O)cc1 (configuration not stated) | 6.36% (inactive) | –
Cn1c(SCC(=O)Nc2ccc(N3CCOCC3)cc2)nnc1C(F)(F)F | -0.0099% (inactive) | –
COc1cc(-c2n[nH]c(=S)n2Cc2ccccc2)cc(OC)c1OC | -25% (inactive) | –
Cc1oc2nc(SCC(=O)NCc3cccnc3)nc(N)c2c1C | 0.424% (inactive) | –
CN(Cc1c(F)cccc1Cl)C(=O)COC(=O)Cn1cnc2ccccc2c1=O | 3.31% (inactive) | –
Cn1cc(S(=O)(=O)N2CCN(c3ccc(F)cc3)CC2)c(=O)n(C)c1=O | -26.6% (inactive) | –
CCOC(=O)C1C(c2ccc(Cl)cc2)NC(=S)NC1(O)C(F)(F)F (configuration not stated) | -14.7% (inactive) | –
COc1ccccc1CN1CCN(Cc2cc(OC)c(OC)cc2OC)CC1 | -29.9% (inactive) | –
COc1cccc(CN2CCN(Cc3ccc4cccc(F)c4n3)CC2CCO)c1 (configuration not stated) | -27.6% (inactive) | –
Cc1ccsc1C(=O)N[C@@H](C)c1nnc2ccccn12 | -7.07% (inactive) | –

SMILES | activity change, negative = growth inhibition | Potency
O=C(NCc1ccco1)c1nc2ncccn2n1 | -9.65% (inactive) | –
COC(=O)Nc1ccc(S(=O)(=O)N(C)CC(F)(F)C(F)F)cc1 | -22% (inactive) | –
COCCN1C=C2C(=O)C(C)(OC(=O)C3CCCC3)C(=O)C=C2C=C1c1ccsc1 (configuration not stated) | -8.49% (inactive) | –
Cc1ccc(CSCC(=O)N(C)CC(=O)Nc2cccc(F)c2)cc1 | -27% (inactive) | –
Cc1cc(C(=O)COC(=O)c2cccs2)c(C)n1-c1c(C)n(C)n(-c2ccccc2)c1=O | -23.7% (inactive) | –
O=[N+]([O-])c1cccc(/C=N/Nc2ncc(Br)cn2)c1 | -9.68% (inactive) | –
CSCCC(NC(=O)COc1ccccc1)C(=O)OCCOc1ccc(F)cc1 (configuration not stated) | -30% (inactive) | –
COc1ccccc1C(=O)Nc1ccc(OCc2nnc3c4ccccc4c(C)nn23)cc1 | – | 13 µM (active)
CSCCC(NC(=O)c1cc([N+](=O)[O-])cc([N+](=O)[O-])c1)c1nc2ccccc2[nH]1 (configuration not stated) | – | 16.4 µM (active)
Cc1ccc(S(=O)(=O)N2CCN(C)CC2)cc1 | -3.04% (inactive) | –
O=C(Nc1ccccc1C(F)(F)F)c1nc(S(=O)(=O)Cc2ccccc2F)ncc1Cl | – | 0.708 µM (active)
CCOC(=O)C1=CN(Cc2ccc(Br)cc2)S(=O)(=O)NC1C (configuration not stated) | -1.97% (inactive) | –
CCN(C[C@H]1N[C@@](CC)(C(=O)OC)[C@H]2C(=O)N(Cc3ccccc3)C(=O)[C@@H]12)S(=O)(=O)c1ccc(C(F)(F)F)cc1 | – | 18.4 µM (active)
COc1cc(NC(=S)NCc2ccco2)c(OC)cc1Cl | -6.81% (inactive) | –
Cc1nc2ncnn2c(C)c1CCC(=O)N1CCN(C(=O)c2ccco2)CC1 | -21.5% (inactive) | –
Cc1onc(-c2c(Cl)cccc2Cl)c1C(=O)c1c[nH]c(C(=O)NC2CC2)c1 | -17.8% (inactive) | –
COC(=O)CNC(=O)c1ccccc1F | -46.9% (inactive) | –
COc1ccc(C2CC(=O)Nc3cc(C)c(C)cc32)c(OC)c1OC (configuration not stated) | – | 20.6 µM (active)
C=CCNC(=S)NNC(=O)COc1c(Cl)cc(Cl)cc1Cl | -26.5% (inactive) | –

SMILES | activity change, negative = growth inhibition | Potency
CC1COc2ccccc2N1C(=O)c1ccc(F)cc1 (configuration not stated) | 4.13% (inactive) | –
CC(C(=O)N(C)CC(=O)Nc1ccccc1C(F)(F)F)N1C(=O)c2ccccc2C1=O (configuration not stated) | -26.8% (inactive) | –
CCCC1OC23CCCCC2C(C#N)(C#N)C1(C#N)C(=N)O3 (configuration not stated) | – | 5.8 µM (active)
O=C(COC(=O)c1ccc2c(c1)OCCO2)NCc1ccccc1Cl | -9.9% (inactive) | –
O=C(NCCCn1ccnc1)c1cc(Br)c(Br)s1 | -7.52% (inactive) | –
Cc1nc(-c2ccccc2)sc1C(=O)/C=C/c1ccccc1 | – | 18.4 µM (active)
CCCCCOC(=O)c1ccc(N2C(=O)C3C4C=CC(C4)C3C2=O)cc1 (configuration not stated) | -27.6% (inactive) | –
Cc1onc(C(=O)NN)c1C(=O)N1CCN(C(c2ccccc2)c2ccccc2)CC1 | -18.3% (inactive) | –
CSc1ncccc1C(=O)OCc1ccc(Br)cc1 | -0.34% (inactive) | –
COc1cc(NC(=O)c2cc(-c3ccc(F)cc3OC(C)C)n[nH]2)cc(OC)c1OC | – | 11.6 µM (active)
COCCn1c(=O)c(-c2cccs2)nc2cnc(N3CCN(C)CC3)nc21 | -22.9% (inactive) | –
CC(=O)N1CCN(S(=O)(=O)c2ccc(C)c([N+](=O)[O-])c2)C1C(C)C (configuration not stated) | -4.36% (inactive) | –
COc1ccc(C(=O)NCC(=O)N/N=C/c2ccc([N+](=O)[O-])o2)cc1OC | – | 5.17 µM (active)
Cc1ccc2[nH]c(=O)c(CC=C(Cl)Cl)c(C)c2c1 | -2.49% (inactive) | –
Cc1ccc2nc(-c3ccc(C)c(NC(=O)Cc4ccccc4)c3)oc2c1 | -6.56% (inactive) | –
CC1CCN(c2ccc([N+](=O)[O-])c(SCCO)c2)CC1 | – | 23.1 µM (active)
CCOc1ccccc1C(=O)NCCCn1ccnc1 | -10.6% (inactive) | –
COc1ccc(N(C(=O)c2cccnc2)S(=O)(=O)c2ccc(OC)c(OC)c2)cc1 | -21% (inactive) | –
O=C(Nc1ccc2nc(SCCOc3ccccc3)sc2c1)c1ccco1 | – | 23.1 µM (active)
